Bioassay records deposited in PubChem by Broad Institute.
aSyn UTR inh: MLPCN primary screen, SNCA 5' untranslated region; alpha-synuclein 5'UTR reporter, inhibitor activity; inhibition, % (tested at 7.5 µM); 300,000 compounds, 0.82% hits; AID 1813, 2009; in the data active = inhibition above about 60%; inconclusive = no clear call, values can overlap the other calls;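 also: H4 neuroglioblastoma cells stably carrying SNCA 5'UTR luciferase fusion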
LMP1 NFkB inh: EBV LMP1-driven NF-kappaB luciferase reporter inhibitors, primary screen, cell-based, luminescence, single point | 350,000 compounds, 0.69% hits | inhibition, % at 12.5 µM | LMP1-induced NF-kappaB luciferase reporter cells; in the data active = inhibition above about 41%; inconclusive = no clear call, values can overlap the other calls
PAX8 reporter: inhibitors of PAX8-driven TPO luciferase reporter, primary screen, RMG-I cells, single concentration; SteadyGlo, 24 h; AID 652154, 2013; inhibition, % at 12.6 µM; 360,000 compounds, 1.2% hits;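 active = mean replicate inhibition at least 60% with every replicate also reaching 60%; inconclusive = only one of the two criteria is met; inactive = mean below 60% and not all replicates reaching 60%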;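 also: luciferase light reporting Pax8 driven TPO promoter activity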
MITF TRPM1 inh: inhibitors of MITF-dependent TRPM1 promoter reporter, primary screen, cell-based, SK-MEL-5, single point, luciferase; SK-MEL-5 TRPM1 promoter luciferase, 24 h; inhibition, % at 12.5 µM; 330,000 compounds, 0.83% hits;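 active = mean inhibition across replicates of 60% or more, whatever share of single replicates reaches that level; inconclusive = some that reach 60%, reason not given; inactive = mean inhibition across replicates below 60%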
Shn3 inh set2: reduction of Shn3 3'UTR firefly luciferase signal, primary screen, Schnurri-3 inhibitor project, cell-based, Clone20 osteoblasts, set 2; Clone20 osteoblast Shn3 3'UTR firefly luciferase, 24 h; inhibition, % at 12.5 µM; 360,000 compounds, 0.52% hits; AID 588674, 2011;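 active = mean inhibition of at least 75% with every replicate also reaching 75%; inconclusive = mean inhibition at least 75% but some replicate below; inactive = mean inhibition below 75%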
Of the large screens only hits and unclear results are named; the others gave an inactive call; ! = not confirmed by another sample. Hits are enriched below; roughly 2.1% of the tested compounds scored in any of these assays.

COc1cccc(/C=C2\SC(=S)N(CCC(=O)NCCc3ccc(O)cc3)C2=O)c1	LMP1 NFkB inh 41, PAX8 reporter 100
CCn1nnc(-c2ccc(N)cc2)n1	none
CSc1nnc(NC(=O)c2nc(S(=O)(=O)Cc3ccccc3)ncc2Cl)s1	MITF TRPM1 inh 67.6, Shn3 inh set2 96.4
CCn1ccnc1CNCc1cn(-c2cc(C)ccc2C)nc1-c1ccccc1	none
CCOC(=O)C(C)Sc1nc(-c2cccs2)ccc1C#N (configuration not stated)	LMP1 NFkB inh 59.6 (no result: PAX8 reporter)
CCOC(=O)c1cnc(-n2nc(C)cc2C)nc1NNc1cc(-c2ccccc2)nc(C)n1	aSyn UTR inh 93 (no result: LMP1 NFkB inh, PAX8 reporter, MITF TRPM1 inh, Shn3 inh set2)
O=C(NCCO)c1ccc2nc(Cc3cccc(Cl)c3)oc2c1	none
C[C@@H]1CN([C@H](C)CO)C(=O)c2cccc(NS(=O)(=O)c3ccc(F)cc3)c2O[C@H]1CN(C)Cc1ccc(-c2ccccc2)cc1	none (no result: aSyn UTR inh, LMP1 NFkB inh, MITF TRPM1 inh, Shn3 inh set2)
CCCCCCc1cc2cc(C(=O)Nc3cccc(OC)c3)c(=O)oc2cc1O	aSyn UTR inh 62.8
CC(=O)Nc1ccc(/C=N/NC(=O)c2cc3ccccc3nc2C)cc1	none
Cc1cccc(NC2=C/C(=N/S(=O)(=O)c3cccs3)c3ccccc3C2=O)c1	MITF TRPM1 inh 102.3, Shn3 inh set2 93.4 (no result: aSyn UTR inh)
COc1ccc(C(=O)C(CCC(CNC(C)(C)C)C(=O)c2ccc(OC)cc2)CNC(C)(C)C)cc1 (configuration not stated)	aSyn UTR inh 65.5, MITF TRPM1 inh 95.4 (no result: PAX8 reporter)
CC(C)Cc1cc(-c2ccco2)c(C#N)c(N)n1	aSyn UTR inh 69.8 (no result: PAX8 reporter)
Oc1c(CN2CCc3ccccc3C2)cc(Cl)c2cccnc12	aSyn UTR inh 90.8, LMP1 NFkB inh 84.9, MITF TRPM1 inh 75.1, Shn3 inh set2 86.8 (no result: PAX8 reporter)
CCCCCCCC(=O)N/N=C(\C)c1ccc(N)cc1	none (no result: LMP1 NFkB inh, PAX8 reporter, MITF TRPM1 inh, Shn3 inh set2)
CO[C@H]1CN(C)C(=O)c2ccc(NC(=O)Nc3cc(F)ccc3F)cc2OC[C@@H](C)N(C)C[C@@H]1C	none (no result: aSyn UTR inh, LMP1 NFkB inh, MITF TRPM1 inh, Shn3 inh set2)
COc1ccc(-c2nnc(NC(=O)c3ccc4c(c3)OCCO4)o2)cc1	aSyn UTR inh 104.7
CCCN1CCC(=NNc2ccc(S(=O)(=O)N3CCOCC3)cc2[N+](=O)[O-])CC1	aSyn UTR inh 64.1
Cc1ccc(Nc2nc(NCc3ccco3)c3ccccc3n2)cc1	Shn3 inh set2 95.8
C[C@H]1CN([C@@H](C)CO)S(=O)(=O)c2ccc(C#Cc3ccncc3)cc2O[C@H]1CN(C)C(=O)Nc1ccc2c(c1)OCO2	PAX8 reporter 65 (no result: aSyn UTR inh, LMP1 NFkB inh, MITF TRPM1 inh, Shn3 inh set2)
COc1ccc2c(c1)sc1nc(-c3ccccc3)cn12	aSyn UTR inh 105, LMP1 NFkB inh 80, MITF TRPM1 inh 91, Shn3 inh set2 inconclusive (no result: PAX8 reporter)
O=C1C=CC(=O)N1c1ccccc1N1C(=O)C=CC1=O	PAX8 reporter inconclusive, MITF TRPM1 inh 94, Shn3 inh set2 94 (no result: aSyn UTR inh)
Nc1ccc(N=Nc2ccccc2)c2cccnc12	none
Cn1c(=O)n(C)c2cc(S(=O)(=O)N3CCOCC3)ccc21	none (no result: PAX8 reporter)
COc1ccc(S(=O)(=O)N2CCN(CC(=O)Nc3cccc(OC)c3)CC2)cc1	LMP1 NFkB inh 56
CCC(=O)NC(=S)NNC(=O)c1ccc(OC)cc1	none (no result: PAX8 reporter)
Cc1ccc(NC(=O)/C=C/c2ccc([N+](=O)[O-])s2)c(C)c1	LMP1 NFkB inh 84.2, PAX8 reporter 98.1, MITF TRPM1 inh 109.2, Shn3 inh set2 94.4
CCOc1cc(/C=N/N2CCN(Cc3ccccc3)CC2)ccc1O	LMP1 NFkB inh 45.0
Cc1cc(C(=O)Nc2cccc3c2O[C@H](CN(C)Cc2ccc(Oc4ccccc4)cc2)[C@H](C)CN([C@@H](C)CO)C3=O)n(C)n1	none (no result: aSyn UTR inh, LMP1 NFkB inh, MITF TRPM1 inh, Shn3 inh set2)
Cc1ccc(O)c(N=NC2=C(O)CC(C)(C)CC2=O)c1	aSyn UTR inh 64.8
N#CC1=C(N)SC(N)=C(C#N)C1c1ccnc2ccccc12	none (no result: PAX8 reporter)
CCC(C)(C)C(=O)Nc1nnc(CCc2ccccc2)s1	none
Cc1cc(C)cc(NS(=O)(=O)c2ccc(-c3cnc(C4CC4)o3)cc2)c1	aSyn UTR inh 93.4, PAX8 reporter 74.7
Cc1ccc(NC(=O)C(C)Sc2nc3nc(C)cc(C)n3n2)cc1 (configuration not stated)	none (no result: aSyn UTR inh)
COc1cccc(NC(=O)C[C@@H]2CC[C@H]3[C@@H](COc4ccc(NS(=O)(=O)c5cccc(F)c5)cc4C(=O)N3C)O2)c1	none (no result: aSyn UTR inh, LMP1 NFkB inh, MITF TRPM1 inh, Shn3 inh set2)
CN(Cc1ccccc1)S(=O)(=O)c1ccc(N2CCCC2=O)cc1	none (no result: aSyn UTR inh)
C=CCC1Cc2c(cccc2[N+](=O)[O-])C(CC=C)N1 (configuration not stated)	none
C/C(=N\NC(=O)c1ccc(C)cc1)c1c(C)[nH]n(-c2ccccc2)c1=O	aSyn UTR inh 66.8
O=C(/C=C/c1cccc([N+](=O)[O-])c1)n1cnc2ccccc21	MITF TRPM1 inh 66.6, Shn3 inh set2 91.9
N#C[C@H]1[C@@H](c2ccc(-c3ccc(F)cc3)cc2)[C@@H](CO)N1C(=O)Cc1ccccc1	none (no result: aSyn UTR inh, LMP1 NFkB inh, MITF TRPM1 inh, Shn3 inh set2)
Cc1ccc2c(c1)c1c3n2CCN(CC(N)=O)C3CCC1 (configuration not stated)	PAX8 reporter 96.7
COc1ccc(C(=O)Nn2c(SCC(=O)NCc3ccccc3)nc3ccccc3c2=O)cc1	aSyn UTR inh 77
NC(=O)NC(Cc1ccccc1)c1ccccc1 (configuration not stated)	none (no result: PAX8 reporter)
CCCNC(=O)N1[C@@H](CO)[C@H](c2ccccc2)[C@@H]1CNC(=O)c1ccc(F)cc1	none (no result: aSyn UTR inh, LMP1 NFkB inh, MITF TRPM1 inh, Shn3 inh set2)
Cc1cc(C(=O)Nc2cccc3c2O[C@H](CN(C)Cc2ccc(Oc4ccccc4)cc2)[C@@H](C)CN([C@@H](C)CO)C3=O)n(C)n1	PAX8 reporter 67.6 (no result: aSyn UTR inh, LMP1 NFkB inh, MITF TRPM1 inh, Shn3 inh set2)
Cc1cc(C)cc(NC2=NC3(CCCCC3)N=C(N)N2)c1	none (no result: PAX8 reporter)
COc1ccc(NC2=NC(=S)N(c3ccccc3C)C23CCCCC3)cc1	none
CC(C)(C)c1ccc(C2CC2C(=O)N/N=C\c2ccc[nH]2)cc1 (configuration not stated)	Shn3 inh set2 95
Cc1nc(NC(=O)c2ccccc2)sc1-c1cc(C(=O)N2CCOCC2)nn1Cc1ccccc1	none (no result: aSyn UTR inh, MITF TRPM1 inh)
O=C(c1ccc(F)cc1)N1C[C@@H]2N[C@H](C1)C2c1ccc(-c2ccccc2F)cc1 (some centres not stated)	none (no result: aSyn UTR inh, LMP1 NFkB inh, MITF TRPM1 inh, Shn3 inh set2)
CC(=O)Oc1ccccc1C(=O)C=Cc1cccc([N+](=O)[O-])c1	MITF TRPM1 inh 93.5 (no result: aSyn UTR inh)
O=C(COc1ccccc1-c1ccccc1)N/N=C/c1ccc2ccccc2c1	PAX8 reporter 93.5
CCN(CC)S(=O)(=O)c1ccc(C(=O)NCCCn2ccnc2)cc1	none
COc1ccccc1C1C2=C(CCCC2=O)N(CC(=O)O)C2=C1C(=O)CCC2	none
COc1ccc(-c2cc3c(=O)n(CC(=O)NCc4ccc(Cl)cc4)ncn3n2)cc1	none
O=C(CCNC(=O)c1ccc([N+](=O)[O-])cc1)NCCCN1CCCC1=O	none
COc1ccc(/C=C2\SC(=S)N(CCCC(=O)NNC(=O)c3ccccc3O)C2=O)cc1	aSyn UTR inh 75, PAX8 reporter 66, MITF TRPM1 inh 92
COc1cccc(S(=O)(=O)Nc2ccc3c(c2)C(=O)N(C)C[C@H](OC)[C@@H](C)CN(Cc2ccccc2F)[C@@H](C)CO3)c1	PAX8 reporter 65.0 (no result: aSyn UTR inh, LMP1 NFkB inh, MITF TRPM1 inh, Shn3 inh set2)
CSc1ccccc1NC(=O)CN1CCCCC1C (configuration not stated)	LMP1 NFkB inh 55
CC1(C(=O)NCc2ccccc2)CN(S(C)(=O)=O)CC(=O)N1Cc1ccc2c(c1)OCO2 (configuration not stated)	none (no result: aSyn UTR inh, LMP1 NFkB inh, MITF TRPM1 inh, Shn3 inh set2)
CC(=O)C1=C(C)NC(SCC(=O)c2cc(Cl)ccc2Cl)=C(C#N)C1c1ccco1 (configuration not stated)	Shn3 inh set2 81.2 (no result: PAX8 reporter)
CC1=CC(C)(C)N(S(=O)(=O)c2ccc(C)cc2)c2cc(C)ccc21	none (no result: PAX8 reporter)
